In PubChem BioAssay AID1117319 (Southern Research Institute, 2015):
Where “and” joins values, the source holds several entries; their conditions need not be identical. Identical values can stand only once. Out of some 260,000 compounds screened, about 1,500 (0.58%) were called active. Roughly 5% stayed inconclusive and do not appear here.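 How the source made its calls: active means inhibition above a set limit at one or more doses, reproduced on every date tested; inconclusive means results disagree between test dates, or hit never tested in dose response; inactive means the rest.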 Not all results are given here. Measured potencies and affinities stand elsewhere.

Molecular target: Virion infectivity factor (Human immunodeficiency virus type 1 group M subtype B (isolate BH10)) + Virion infectivity factor (Human immunodeficiency virus type 1 group M subtype B (isolate BRU/LAI)) + Virion infectivity factor (Human immunodeficiency virus type 1 group M subtype B (isolate PCV12)) + Virion infectivity factor (Human immunodeficiency virus type 1 group M subtype B (isolate HXB2)) + DNA dC->dU-editing enzyme APOBEC-3G (Homo sapiens) (UniProt P69720+P69721+P69722+P69723+Q9HC16)
Experiment: HIV-1 Vif–A3G interaction blockers – biochemical, TR-FRET, GST-Vif 1-94, biotin-A3G peptide, dose response retest, primary screen (AID 1117319);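 further: Vif residues 1-94 fused to GST binding biotinylated APOBEC3G peptide 110-148; 0% = full assay without inhibitor and 100% = GST in place of GST-Vif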
Conditions: TR-FRET GST-Vif / biotin-A3G peptide binding; active compounds read high

inhibition, inactive:
CC(=O)Nc1ccc(N2C(=O)CC(Sc3nc(C)cc(C)n3)C2=O)cc1 (centres undefined) 2.02%
CN(C)S(=O)(=O)c1ccc(N2CCCC2)c(C(=O)Nc2ccc(N3CCOCC3)cc2)c1 -0.06%
CC(=O)NCCc1ccc(C(=O)COC(=O)c2cccn2C)cc1 -0.53%
O=C(N/N=C/c1ccc(Cl)cc1Cl)C1CCN(c2ncc(C(F)(F)F)cc2Cl)CC1 0.03%
CN(C)/C=C/C(=O)/C=C/c1ccc(Cl)cc1Cl 0.37%
COc1cccc(/C=C/C(=O)c2cccc([N+](=O)[O-])c2)c1OC -0.4%
COc1ccc(OC)c(/C=C/C(=O)c2ccc(Cl)cc2)c1 -4.03%
COc1ccc(C(=O)/C=C/c2ccc(OC)cc2OC)c(O)c1 -6.99%
COc1cccc(/C=C/C(=O)c2ccc3c(c2)OCCO3)c1OC -6.76%
COc1ccc(NC(=O)/C=C/c2cc(Br)ccc2OC)cc1 -0.44%
NNC(=O)/C=C/c1ccc(Cl)cc1Cl -9.79%
COc1ccc(/C=C/C(=O)c2ccccc2)c(OC)c1 2.19%
Cn1c(=O)c2c(nc(CN3CCN(Cc4ccccc4)CC3)n2Cc2ccc(F)cc2)n(C)c1=O 8.38%
COc1cccc(CNC(=O)CCc2nc3cc(S(=O)(=O)N4CCOCC4)ccc3n2C)c1 -1.52%
COc1ccc(-c2nnc(SCC(=O)c3ccc[nH]3)o2)cc1 0.99%
O=C(Oc1ccccc1-c1nnco1)c1ccc(Cl)cc1 5.13%
COc1ccccc1/C=C/C(=O)c1ccccc1 3.38%
COc1ccc(C=CC(=O)c2cc(O)ccc2O)cc1 -0.99%
COc1ccccc1C=CC(=O)C=Cc1ccccc1OC 7.01%
COc1ccc(/C=C/C(=O)c2ccc(OC)cc2OC)cc1 -1.1%
Cc1nc(C(=O)N/N=C/c2[nH]ncc2Br)cs1 8.49%
COc1ccc(O)c(C(=O)c2cnn(S(=O)(=O)c3ccc(C)cc3)c2)c1 4.82%
CC1(C)CN(c2ccccc2)N(Cc2ccc(F)cc2)C1=O -1.71%
NC(=O)C1(C(=O)O)OC1(c1ccc(Cl)cc1)c1ccccc1Cl (centres undefined) 5.1%
CCN(CC)CCCNC(=O)c1ccc2c(SCC(=O)O)c3c(nc2c1)CCC3 27.5%
CCOc1ccc(NC(=O)c2ccc3c(SCC(=O)O)c4c(nc3c2)CCCC4)cc1 2.98%
CC(C)CCNC(=O)c1ccc2c(SCC(=O)O)c3c(nc2c1)CCCC3 25.7%
COc1cc(NC(=O)c2ccc3c(SCC(=O)O)c4c(nc3c2)CCC4)cc(OC)c1OC 22.2%
CN1CCN(C(=O)c2ccc(CN3CCOCC3)cc2)CC1 -3.34%
Cc1cc(NS(=O)(=O)c2ccc(NC(=O)CSc3nnc(-c4ccco4)n3C)cc2)nc(C)n1 2.91%
O=C(Nc1ccccc1Cl)Nc1ccnn1C1CCN(C(=O)c2cscn2)CC1 5.94%
C=CCn1c(SCC(=O)NC2CC2)nc2ccccc2c1=O 1.47%
O=C(/C=C/Nc1ccc(F)cc1)c1ccco1 10.5%
O=C(/C=C/Nc1ccc(Oc2ccccc2)cc1)c1ccco1 12.6%
NS(=O)(=O)c1ccc(NC(=O)C2CCCN(S(=O)(=O)c3ccc(F)cc3)C2)cc1 (centres undefined) -11.9%
COc1cccc(N(CC(=O)NCc2cccnc2)S(C)(=O)=O)c1 -2.81%
Cc1ccc(N(CC(=O)NCc2cccnc2)S(C)(=O)=O)cc1C -4.47%
CN1CCN(c2ccccc2NC(=O)c2ccc(Br)o2)CC1 0.41%
O=C(Nc1ccccc1N1CCOCC1)c1ccc(Br)o1 7.09%
O=C(O)c1cc(-c2ccc(N3CCOCC3)cc2)nn1-c1ccc(F)cc1 18.4%
Cn1cnc(S(=O)(=O)N2CCc3ccccc32)c1 3.79%
c1cc2c3c(cccc3c1)NC1(CCCC1)N2 2.08%
c1cc2c3c(cccc3c1)NC1(CCCCC1)N2 10.4%
Cc1cc(=O)[nH]c(SCCCOc2ccc3c(c2)CCC3)n1 -0.15%
CCn1nnnc1SCC(=O)NCc1ccco1 21.2%
CCn1c(SCC(=O)NC(=O)NCc2ccco2)nnc1-c1cccs1 -5.61%
CC(C)n1nnnc1SCC(=O)NCc1ccco1 20%
Cn1c(SCC(=O)NCc2ccco2)nnc1-c1cccs1 -8.22%
Clc1ccccc1Cc1noc(CN2CCCCC2c2ccccn2)n1 (centres undefined) 2.88%
COc1cccc(OCc2nnc(SCC(=O)N3c4ccccc4Sc4ccc(Cl)cc43)o2)c1 8.84%
O=C(CN(C(=O)Cn1nnc(-c2ccc(F)cc2)n1)c1cnc2ccccc2c1)NCC1CCCO1 (centres undefined) -11.4%
Cc1cc(=O)n2[nH]c(-c3sccc3-n3c(C)ccc3C)cc2n1 -3.07%
Cc1cc(C)n2nc(-c3ccsc3-n3c(C)ccc3C)cc2n1 16.4%
O=C(c1ccccc1)c1n[nH]c(-c2ccccc2)cc1=O 0.47%
CCOC(=O)N1CCC(NC(=O)c2cnn3cccnc23)CC1 -2.64%
O=C(CCSCCC(=O)Nc1c(F)c(F)c(F)c(F)c1F)Nc1c(F)c(F)c(F)c(F)c1F -9.21%
O=C(O)CCCC(=O)Nc1c(F)c(F)c(F)c(F)c1F 3.4%
CN(C)c1nc(NNC(=O)c2ccccc2)nc(N(C)C)n1 -5.34%
C=CCn1c(SCC(=O)c2cccs2)nc2sc(C)c(C)c2c1=O -46.6%
C=CCn1c(SCC(=O)Nc2cc(C)on2)nc2sc(C)c(C)c2c1=O -2.76%
CCN(CC(=O)Nc1c(F)cccc1F)C(=O)c1ccc2c(c1)S(=O)(=O)N=C1CCCCCN12 -6.51%
COc1cc(/C=C/C(=O)OCC(=O)NCC2CCCCC2)ccc1O -4.25%
O=C(/C=C/c1ccc(O)c(O)c1)c1ccccc1O 13.2%
O=C(CCOc1ccccc1)Nc1ccc([N+](=O)[O-])cc1 5.33%
COc1cccc(NC(=O)CN(C)C(=O)c2cc(-c3ccco3)nc3ccccc23)c1 23.7%
Cc1ccc(NC(=O)CN(C)C(=O)c2cc(-c3ccco3)nc3ccccc23)cc1 55.7%
COc1ccc(NC(=O)CN(C)C(=O)c2cc(-c3ccc(Cl)cc3)nc3ccccc23)cc1 2.66%
COc1ccc(NC(=O)c2cc(C)nc3ccccc23)cc1S(=O)(=O)N1CCOCC1 -2.24%
Cc1ccc(NC(=O)c2cc(-c3ccco3)nc3ccccc23)cc1S(=O)(=O)N1CCOCC1 32.6%
CN(CC(=O)Nc1cccc(F)c1)C(=O)c1cc(-c2ccccc2)nc2ccccc12 -4.43%
COc1ccc(NC(=O)CN(C)C(=O)c2cc(-c3ccc(OC)cc3)nc3ccccc23)cc1 -5.94%
CCOc1ccc(NC(=O)CN(C)C(=O)c2cc(-c3ccco3)nc3ccccc23)cc1OCC -2.81%
CC(=O)c1cccc(N/C=C\c2nnnn2-c2ccc(F)cc2)c1 -15.5%
CCOC(=O)c1ccc(-c2c(C)cc3oc(=O)cc(-c4ccccc4)c3c2C)cc1 -7.8%
CC1=NN(c2cccc(F)c2)C(=O)/C1=C/c1ccc(N(C)C)cc1 7.52%
COc1ccc(C(=O)c2ccc(N(C)C)cc2)c2ccccc12 -5.09%
O=[N+]([O-])c1ccc2c(c1)c(-c1ccccc1)nc1nncn12 1.68%
CCN(CC)CC(O)Cn1c(C)c(-c2ccccc2)c2cc([N+](=O)[O-])ccc21 (centres undefined) -3.66%
CN(C)c1ccc(C=c2c3ccccc3n3c2c2c([n+]3C)CCCC2)cc1 26.6%
CN(C)c1ccc(C=O)c(Oc2ccccc2)c1 -6.28%
Cc1cccc(C)c1NC(=O)C1CCCN(CCCc2ccccc2)C1 (centres undefined) 3.24%
COC(=O)c1ccc(CNC(=O)c2ccc(NS(=O)(=O)c3ccc4[nH]c(=O)[nH]c4c3)cc2)cc1 -7.35%
CCOc1ccc(NC(=O)/C(C=Nc2ccccc2)=C(\C)O)cc1 -3.41%
CCCc1nc(SCC(=O)N2CCCC2)c2ccccc2n1 -0.12%
CC(C)(C)OC(=O)N(CCc1ccccc1)Cc1ccccc1OCc1cccc(NC(=O)C2CCCC2)c1 1.13%
CN(C)CCCNC(=O)C[C@H]1C[C@H](C(=O)N2CCCCC2)[C@@]2(CCc3ccccc3)c3[nH]c4ccc(Cl)cc4c3CCN2C1=O 3.82%
O=C1CC(c2ccco2)CC(O)=C1C=NCCN1CCN(C(=O)Nc2ccc(Cl)cc2)CC1 (centres undefined) -5.15%
O=C1CC(c2ccccc2)CC(O)=C1C=Nc1ccccc1Cl (centres undefined) -5.59%
O=C1CC(c2ccco2)CC(O)=C1C=Nc1ccccc1-c1ccccc1 (centres undefined) 18.4%
Cc1[nH]nc(N=CC2=C(O)CC(c3ccco3)CC2=O)c1-c1ccc(Cl)cc1 (centres undefined) 8.53%
CCc1ccc(N=CC2=C(O)CC(c3ccco3)CC2=O)cc1 (centres undefined) -1.68%
O=C1CC(c2ccco2)CC(O)=C1C=NCCN1CCNCC1 (centres undefined) 31.7%
Cc1ccc(N=CC2=C(O)CC(c3ccco3)CC2=O)cc1 (centres undefined) 14.7%
CC(C)C(=O)N1CCN(CCN=CC2=C(O)CC(c3ccco3)CC2=O)CC1 (centres undefined) -5.81% and 11.7%
